Measured values: the supplement of paper PMC6089552
± gives the standard deviation of the averaged measurements. About 300 (9.4%) of roughly 3,200 compounds showed activity. Shown is part of a subset that was picked to be rich in actives.

System: A673/TR/shEF
Assay: cell viability (LOESS-normalised, relative to median of negative controls) (log2 ratio); higher = more viable cells (less compound effect), active = hit call of the paper (over 3 MAD below the median)
Conditions: treatment time: 72 h
How it was run: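 A673/TR/shEF Ewing sarcoma cells (1,500 per well, 384-well plates) were grown with or without doxycycline to induce EWS-FLI1 shRNA knockdown, starting 24 h before compounds. Library compounds at two or more concentrations, with DMSO controls, were added for three days. Cell viability was read by CellTiter-Glo luminescence on an Envision reader, then LOESS-corrected per plate, divided by the median of negative controls and log2-transformed. Hits were wells at least three median absolute deviations from the median of all screened wells.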

[1] = 0.25 µM, library screen: screen1, EWS-FLI1 expression: high (no doxycycline)
[2] = 0.25 µM, library screen: screen1, EWS-FLI1 expression: low (doxycycline-induced shRNA knockdown)
[3] = 2.5 µM, library screen: screen1, EWS-FLI1 expression: high (no doxycycline)
[4] = 2.5 µM, library screen: screen1, EWS-FLI1 expression: low (doxycycline-induced shRNA knockdown)
[5] = 0.25 µM, library screen: screen2, EWS-FLI1 expression: high (no doxycycline)
[6] = 0.25 µM, library screen: screen2, EWS-FLI1 expression: low (doxycycline-induced shRNA knockdown)
[7] = 2.5 µM, library screen: screen2, EWS-FLI1 expression: high (no doxycycline)
[8] = 2.5 µM, library screen: screen2, EWS-FLI1 expression: low (doxycycline-induced shRNA knockdown)
[9] = 0.103 µM, library screen: screen3, EWS-FLI1 expression: high (no doxycycline)
[10] = 0.103 µM, library screen: screen3, EWS-FLI1 expression: low (doxycycline-induced shRNA knockdown)
[11] = 0.308 µM, library screen: screen3, EWS-FLI1 expression: high (no doxycycline)
[12] = 0.308 µM, library screen: screen3, EWS-FLI1 expression: low (doxycycline-induced shRNA knockdown)
[13] = 0.926 µM, library screen: screen3, EWS-FLI1 expression: high (no doxycycline)
[14] = 0.926 µM, library screen: screen3, EWS-FLI1 expression: low (doxycycline-induced shRNA knockdown)
[15] = 2.8 µM, library screen: screen3, EWS-FLI1 expression: high (no doxycycline)
[16] = 2.8 µM, library screen: screen3, EWS-FLI1 expression: low (doxycycline-induced shRNA knockdown)
[17] = 8.3 µM, library screen: screen3, EWS-FLI1 expression: high (no doxycycline)
[18] = 8.3 µM, library screen: screen3, EWS-FLI1 expression: low (doxycycline-induced shRNA knockdown)
[19] = 25 µM, library screen: screen3, EWS-FLI1 expression: high (no doxycycline)
[20] = 25 µM, library screen: screen3, EWS-FLI1 expression: low (doxycycline-induced shRNA knockdown)

Measured: cell viability (log2)

CC(C)CC1NC(=O)CNC1=O (stereo unspecified)
inactive: [1] 0.138 | [2] 0.0779 | [3] 0.0859 | [4] 0.0262

Oc1ccc2c(c1)O[C@H](c1ccc(O)c(O)c1)[C@@H](O)C2
inactive: [1] 0.0741 | [2] -0.0244 | [3] 0.0985 | [4] 0.085

COc1cc(O)c2c(=O)cc(-c3ccc(OC)c(-c4c(O)cc(O)c5c(=O)cc(-c6ccc(O)cc6)oc45)c3)oc2c1
inactive: [1] 0.0329 | [2] 0.0664 | [3] 0.144 | [4] -0.0351

CC(=O)OCC(=O)[C@@]1(O)CC[C@H]2[C@@H]3CC[C@@H]4C[C@H](OC(C)=O)CC[C@]4(C)[C@H]3C(=O)C[C@@]21C
inactive: [1] 0.118 | [2] 0.0343 | [3] 0.0611 | [4] -0.0696

NC(CCC(=O)NCS(=O)(=O)O)C(=O)O (stereo unspecified)
inactive: [5] 0.192 | [6] 0.0399 | [7] 0.0879 | [8] 0.0533

N/C(=N/c1nc2ccccc2o1)NC(=O)c1cccc(Br)c1
inactive: [1] 0.0693 | [2] -0.0125 | [3] 0.162 | [4] -0.0831

CN(Cc1ccccc1)C(=O)C=Cc1ccc([N+](=O)[O-])cc1
inactive: [1] 0.0837 | [2] 0.078 | [3] 0.013 | [4] 0.137

COc1ccc(OC)c(C2NC(=S)NC(C)=C2C(=O)Nc2ccccc2Cl)c1 (stereo unspecified)
inactive: [1] 0.0287 | [2] 0.0702 | [3] 0.112 | [4] 0.148

CC(=O)[C@]1(O)Cc2c(O)c3c(c(O)c2[C@@H](O[C@H]2C[C@H](N)[C@H](O)[C@H](C)O2)C1)C(=O)c1ccccc1C3=O
active: [5] -2.37 | [6] -0.307 | [7] -3.12 | [8] -0.984

COc1cccc2c1C(=O)c1c(O)c3c(c(O)c1C2=O)C[C@@](O)(C(=O)CO)C[C@@H]3O[C@H]1C[C@H](N)[C@H](O)[C@H](C)O1
inactive: [9] -0.177 | [10] -0.0878
active: [11] -0.86 | [12] -0.36 | [13] -1.59 | [14] -0.403 | [15] -2.62 | [16] -1.5 | [17] -4.26 | [18] -4.27 | [19] -4.05 | [20] -4.25

COc1cccc2c1C(=O)c1c(O)c3c(c(O)c1C2=O)C[C@@](O)(C(=O)CO)C[C@@H]3O[C@H]1C[C@H](N)[C@@H](O)[C@H](C)O1
active: [9] -0.347 | [10] -0.195 | [11] -1.12 | [12] -0.399 | [13] -1.58 | [14] -0.41 | [15] -3.26 | [16] -1.19 | [17] -4.26 | [18] -4.27 | [19] -4.26 | [20] -4.25

COc1cccc2c1C(=O)c1c(O)c3c(c(O)c1C2=O)C[C@@](O)(C(C)=O)C[C@@H]3O[C@H]1C[C@H](N)[C@H](O)[C@H](C)O1
active: [9] -0.695 | [5] -1.6 | [6] -0.269 | [11] -1.27 | [12] -0.403 | [13] -2.5 | [14] -0.592 | [7] -2.54 | [8] -0.371 | [15] -3.11 | [16] -1.48 | [17] -4.09 | [18] -3.66 | [19] -4.26 | [20] -4.25
-0.133 ± 0.18: [10]

Cc1cccc(-n2ncc3c(N4CCCC4)ncnc32)c1
inactive: [1] 0.069 | [2] 0.0339 | [3] 0.118 | [4] 0.0767

COc1cc(-c2oc3c(OC)c(O)cc(O)c3c(=O)c2O)ccc1O
inactive: [1] 0.0554 | [2] 0.0375 | [3] 0.0118 | [4] 0.0806

COc1ccc(OC)c(CN2CCN(Cc3c[nH]c4ccccc34)CC2)c1
inactive: [1] 0.113 | [2] 0.0685 | [3] 0.072 | [4] 0.0923

C[C@@H](O)[C@H]1C(=O)N2C(C(=O)[O-])=C(SC3Cn4cnc[n+]4C3)[C@H](C)[C@H]12 (stereo partly specified)
inactive: [9] 0.0935 | [10] 0.0362 | [11] 0.108 | [12] 0.0849 | [13] 0.0657 | [14] 0.0643 | [15] 0.107 | [16] 0.0482 | [17] 0.0477 | [18] 0.0712 | [19] 0.131 | [20] 0.0731

CN=c1nc(C2C=CC=CC2)n(C2C=CC=CC2)s1 (stereo unspecified)
inactive: [5] 0.18 | [6] 0.0729 | [7] 0.119 | [8] 0.0881

C/C(=C\CO)CCC[C@H](C)CCC[C@H](C)CCCC(C)C
inactive: [1] 0.0657 | [2] 0.0273 | [3] 0.135 | [4] -0.104

CCCCC[C@@H](CC(=O)O)C(=O)O
inactive: [1] 0.0401 | [2] 0.147 | [3] 0.16 | [4] 0.126

CO[C@H]1C=CC2CCN3CCC4=C(CC(=O)OC4)[C@]23C1 (stereo partly specified)
inactive: [5] 0.124 | [6] 0.124 | [7] 0.0895 | [8] 0.152

CC1(C)OC(=O)C=C[C@@]2(C)C1C[C@@H](O)[C@]1(C)C2CC[C@@]2(C)[C@H](c3ccoc3)OC(=O)C3OC321 (stereo partly specified)
inactive: [1] 0.0796 | [2] 0.0686 | [3] 0.159 | [4] 0.0743

Cc1nc2ccc(NC(=S)N3CCCC3)cc2nc1C
inactive: [1] -0.0193 | [2] 0.0405 | [3] 0.0212 | [4] 0.0752

CC1=C(C(=O)Nc2cccc(Cl)c2)C(c2cccs2)NC(=S)N1 (stereo unspecified)
inactive: [1] 0.0938 | [2] 0.0927 | [3] 0.145 | [4] 0.108

O=C(Nc1cccc(Cl)c1)/C(=C\c1ccco1)NC(=O)c1cccs1
inactive: [1] -0.0172 | [2] 0.0581 | [3] 0.0419 | [4] 0.0226

Cc1cn2c(=O)c3ccccc3nc2nc1Nc1ccccc1C(=O)O
inactive: [1] 0.138 | [2] 0.0987 | [3] 0.0749 | [4] 0.0532
